Common to all, as to experiment: NCI-60 one-dose screen, 48 h (100 = growth as untreated, 0 = no growth, -100 = all killed)
One assay concerns SR leukemia. As to conditions: 10 µM unless noted.
For another assay, the system named is RPMI-8226 leukemia. As to conditions: 10 µM unless noted.
A further assay relates to OVCAR-8 ovarian. To be noted: 10 µM unless noted.
In the next assay the test system is OVCAR-5 ovarian. As to conditions: 10 µM unless noted.
For another assay, the system named is OVCAR-4 ovarian. As to conditions: 10 µM unless noted.
In another assay the test system is SK-OV-3 ovarian. As to conditions: 10 µM unless noted.
The next assay deals with IGROV1 ovarian. As to conditions: 10 µM unless noted.
The test system of another assay is OVCAR-3 ovarian. To be noted: 10 µM unless noted.
The test system of the next assay is NCI/ADR-RES ovarian. As to conditions: 10 µM unless noted.
A further assay concerns T-47D breast. To be noted: 10 µM unless noted.
A further assay relates to BT-549 breast. To be noted: 10 µM unless noted.
For the next assay, the system named is MDA-MB-435 melanoma. As to conditions: 10 µM unless noted.
Another assay relates to SW-620 colon. As to conditions: 10 µM unless noted.
The test system of the next assay is MCF7 breast. As to conditions: 10 µM unless noted.
The test system of a further assay is HCT-116 colon. To be noted: 10 µM unless noted.
Another assay deals with KM12 colon. As to conditions: 10 µM unless noted.
The subject of a further assay is HCC-2998 colon. As to conditions: 10 µM.

About 83,000 compounds went through this panel and 20% of them were active in at least one assay; those are over-represented in the sample as a whole.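 The test compound was applied at a single concentration to cells in 96-well plates for 48 hours, and percent growth was recorded.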 Unmarked numbers belong to inactive results. The source made the active and inactive calls. Rule for the calls: active = growth percent below 10; inactive = the rest.

Regarding `Cc1nc(-c2cn3c(n2)-c2ccc(-c4cnn(C(C)(C)C(N)=O)c4)cc2OCC3)n(C(C)C)n1`, the growth in the assay on SR leukemia was 30.1%; with RPMI-8226 leukemia, 39.3%; with OVCAR-8 ovarian, 32.9%; in the assay on OVCAR-5 ovarian, 28.8%; in the assay on OVCAR-4 ovarian, 62.5%; with SK-OV-3 ovarian, -22.1% (active). Besides, the growth in the assay on IGROV1 ovarian is -10.7% (active); in the assay on OVCAR-3 ovarian it was 24.5%; with NCI/ADR-RES ovarian it was 39.2%; in the assay with T-47D breast, -9.88% (active); in the assay on BT-549 breast, 14.9%; in the assay with MDA-MB-435 melanoma it was 27.8%. In addition, the growth is 44% with SW-620 colon, 13.7% in the assay on MCF7 breast, 20.4% in the assay on HCT-116 colon and 16.2% in the assay with KM12 colon.

For `C[C@@H](Oc1cc(-c2cnn(C3CCNCC3)c2)cnc1N)c1c(Cl)ccc(F)c1Cl`, the growth in the assay with SR leukemia is -35.7% (active); in the assay with RPMI-8226 leukemia it was -43.3% (active); in the assay with OVCAR-8 ovarian, -27.5% (active); with OVCAR-5 ovarian, -28.7% (active); with OVCAR-4 ovarian it was -23.9% (active); with SK-OV-3 ovarian, -39.4% (active). Also, the growth in the assay on IGROV1 ovarian was -24.5% (active); in the assay with OVCAR-3 ovarian, 6.67% (active); with NCI/ADR-RES ovarian it was 2.26% (active); in the assay with T-47D breast, -65.8% (active); with BT-549 breast, -42.3% (active); with MDA-MB-435 melanoma it was -90.6% (active). Besides, the growth in the assay with SW-620 colon was -59.9% (active); with MCF7 breast, -66.1% (active); with HCT-116 colon, -73.1% (active); in the assay on HCC-2998 colon, -73.2% (active); with KM12 colon it was -61.2% (active).

With `O=C(Nc1cn[nH]c1-c1nc2ccc(CN3CCOCC3)cc2[nH]1)NC1CC1`, the growth with SR leukemia was -11.9% (active); in the assay with RPMI-8226 leukemia, 108%; with OVCAR-8 ovarian, 28.7%; in the assay on OVCAR-5 ovarian, 22.5%; in the assay with OVCAR-4 ovarian it was 78.5%; with SK-OV-3 ovarian, -5.97% (active). Besides, the growth is 9.49% (active) in the assay on IGROV1 ovarian; 11.7% in the assay with OVCAR-3 ovarian; 76.3% in the assay with NCI/ADR-RES ovarian; 36.7% in the assay on T-47D breast; 2.57% (active) in the assay with BT-549 breast; 35.9% in the assay with MDA-MB-435 melanoma. The growth with SW-620 colon was 11.5%; with MCF7 breast, 10.4%; with HCT-116 colon, 3.94% (active); with HCC-2998 colon it was 41.8%; in the assay on KM12 colon it was 6.92% (active).

Consider `COc1cc2nccc(Oc3ccc(NC(=O)C4(C(=O)Nc5ccc(F)cc5)CC4)cc3)c2cc1OC`, for which the growth in the assay on SR leukemia is 0.0186% (active); in the assay with RPMI-8226 leukemia, 26.4%; in the assay with OVCAR-8 ovarian, 19.8%; in the assay on OVCAR-5 ovarian, 9.6% (active); in the assay with OVCAR-4 ovarian, 26.3%; in the assay with SK-OV-3 ovarian, -15.1% (active). In addition, the growth with IGROV1 ovarian is -15.9% (active); in the assay with OVCAR-3 ovarian it was 41.2%; in the assay on NCI/ADR-RES ovarian, 13.8%; in the assay with T-47D breast, -14% (active); with BT-549 breast it was 32.8%; in the assay on MDA-MB-435 melanoma, 8.75% (active). Further, the growth in the assay with SW-620 colon is -27.3% (active); in the assay with MCF7 breast, 15.6%; in the assay on HCT-116 colon, 1.99% (active); in the assay with HCC-2998 colon it was 30.5%; with KM12 colon, 7.5% (active).

Regarding `Cc1cccc(Cl)c1NC(=O)c1cnc(Nc2cc(N3CCOCC3)cc(N3CCOCC3)c2)s1`, the growth is 15.7% in the assay on SR leukemia; 89.8% with RPMI-8226 leukemia; -36.2% (active) in the assay on OVCAR-8 ovarian; 23.3% in the assay with OVCAR-5 ovarian; 60.4% in the assay with OVCAR-4 ovarian; -38.7% (active) with SK-OV-3 ovarian. In addition, the growth in the assay on IGROV1 ovarian was -51.7% (active); with OVCAR-3 ovarian, 19.7%; in the assay with NCI/ADR-RES ovarian, 23.6%; in the assay with T-47D breast, 0.787% (active); in the assay with BT-549 breast it was 56.3%; in the assay on MDA-MB-435 melanoma, 10.3%. Moreover, the growth with SW-620 colon is 82.2%; in the assay with MCF7 breast it was 75%; in the assay on HCT-116 colon, 11.5%; with KM12 colon it was 62.4%.

`Cc1ccc(NC(=O)c2ccc(CN3CC[C@H](N(C)C)C3)c(C(F)(F)F)c2)cc1Nc1nccc(-c2cncnc2)n1`: the growth in the assay on SR leukemia was -7.54% (active); with RPMI-8226 leukemia, -9.27% (active); in the assay on OVCAR-8 ovarian it was 3.4% (active); with OVCAR-5 ovarian it was 15.3%; with OVCAR-4 ovarian, -4.76% (active); with SK-OV-3 ovarian, 38.6%. Also, the growth was 0.261% (active) with IGROV1 ovarian; -6.36% (active) in the assay on OVCAR-3 ovarian; 24.9% with NCI/ADR-RES ovarian; -58.9% (active) in the assay on T-47D breast; 35.9% with BT-549 breast; -18.3% (active) in the assay with MDA-MB-435 melanoma. For the same compound, the growth is 8.15% (active) in the assay on SW-620 colon; 7.04% (active) in the assay on MCF7 breast; -17.4% (active) in the assay on HCT-116 colon; -22.7% (active) with HCC-2998 colon; 10.4% with KM12 colon.

Consider `COc1ncc(-c2ccc3nccc(-c4ccnnc4)c3c2)cc1NS(=O)(=O)c1ccc(F)cc1F`, for which the growth with SR leukemia is -16.9% (active); in the assay with RPMI-8226 leukemia it was -35.4% (active); in the assay with OVCAR-8 ovarian, -17% (active); with OVCAR-5 ovarian it was 7.97% (active); with OVCAR-4 ovarian, -8.87% (active); in the assay with SK-OV-3 ovarian it was -52.1% (active). Also, the growth in the assay on IGROV1 ovarian was -24.1% (active); in the assay with OVCAR-3 ovarian, -58% (active); with NCI/ADR-RES ovarian, -20% (active); with T-47D breast, -25.3% (active); with BT-549 breast it was -31.7% (active); with MDA-MB-435 melanoma, -78% (active). The growth was -30.9% (active) in the assay with SW-620 colon; 8.48% (active) with MCF7 breast; -48.7% (active) with HCT-116 colon; -78.4% (active) in the assay with HCC-2998 colon; -60.5% (active) with KM12 colon.

As to `COc1cc2c(Oc3ccc(NC(=O)C4(C(=O)Nc5ccc(F)cc5)CC4)cc3F)ccnc2cc1OCCCN1CCOCC1`, the growth in the assay on SR leukemia was -16.7% (active); in the assay with RPMI-8226 leukemia it was 10.3%; with OVCAR-8 ovarian, 26.8%; with OVCAR-5 ovarian it was 11.7%; in the assay on OVCAR-4 ovarian, 32.1%; in the assay on SK-OV-3 ovarian, -13.8% (active). Besides, the growth was -34.7% (active) with IGROV1 ovarian; 46.5% in the assay with OVCAR-3 ovarian; 9.62% (active) in the assay with NCI/ADR-RES ovarian; 0.289% (active) with T-47D breast; 17.8% in the assay on BT-549 breast; -75.1% (active) with MDA-MB-435 melanoma. The growth was -31.4% (active) with SW-620 colon, -22.2% (active) in the assay on MCF7 breast, -61.2% (active) with HCT-116 colon and 0.619% (active) in the assay on KM12 colon.

For the compound `CCCCCCCC12Cc3ccccc3C1=Nc1c(c3ccccc3n1C)C2=O` (stereo not given), the growth was 82.6% in the assay with SR leukemia; 91.8% in the assay on RPMI-8226 leukemia; 85.2% in the assay with OVCAR-8 ovarian; 86.5% in the assay with OVCAR-5 ovarian; 97.4% in the assay with OVCAR-4 ovarian; 81.6% in the assay on SK-OV-3 ovarian. In addition, the growth in the assay on IGROV1 ovarian was 69.5%; with OVCAR-3 ovarian it was 92.9%; with NCI/ADR-RES ovarian, 94.2%; in the assay with T-47D breast, 72.4%; in the assay with BT-549 breast, 108%; with MDA-MB-435 melanoma, 105%. In addition, the growth with SW-620 colon was 97%; in the assay on MCF7 breast, 80.2%; in the assay on HCT-116 colon it was 73.9%; with HCC-2998 colon, 96.3%; in the assay with KM12 colon, 94.2%.

(Values after PubChem BioAssay (NCI).)
